# Measured values: PubChem BioAssay
# Results filed as inconclusive are left out. Calls of active or inactive are those of the source. Cut-off read from the data, not from the text of the source, unless noted: active = percent of DMSO control GFP below about 86%; inactive = the rest, inconclusive results apart.
# How the values were obtained:
# [1] = rapamycin-like changes in RPL19A-GFP expression – cell-based, S. cerevisiae, multiplex flow cytometry, primary screen (AID 1862);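 note: lower values mimic rapamycin by blocking the RPL19A rise seen in DMSO cells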; conditions: S. cerevisiae RPL19A-GFP strain, flow cytometry fluorescence, 3 h; at 10 µM; stronger effect = lower value
# [2] = TOR pathway GLN3 branch reporter MEP2-GFP changes – S. cerevisiae, multiplex flow cytometry, primary screen (AID 1867;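 active = GFP response, as percent of the DMSO control, above the screen-wide mean plus 3 SD, about 139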;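 note: median GFP channel fluorescence of barcode-gated MEP2-GFP cells measured by flow cytometry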); conditions: S. cerevisiae MEP2-GFP strain, 3 h, at 10 µM, stronger effect = higher value, 100% means same as DMSO wells
# [3] = TOR pathway RTG branch CIT2 reporter changes – S. cerevisiae, GFP fusion, multiplex flow cytometry, primary screen (AID 1870;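 active = percent response above a set limit, the screen-wide mean plus 3 SD, cut at about 130% in these data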;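 note: barcoded CIT2-GFP strain pooled with four other GFP strains with rapamycin as positive control; median GFP fluorescence per well over plate mean of DMSO wells so 100% = DMSO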); conditions: S. cerevisiae CIT2-GFP expression, 3 h, at 10 µM, stronger effect = higher value
# [4] = TOR pathway LAP4-GFP level changes – S. cerevisiae, multiplex flow cytometry, primary screen (AID 1873;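 active = GFP signal, as percent of the solvent control, above the screen mean plus 3 SD, about 149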); conditions: S. cerevisiae LAP4-GFP expression, 3 h, at 10 µM, stronger effect = higher value
# [5] = yeast AGP1-GFP level changes, GLN3 branch – cell-based, multiplex flow cytometry, S. cerevisiae, primary screen (AID 1887;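 active = GFP signal above the screen-wide mean plus 3 SD, that is over about 124.5% of the solvent control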;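 note: AGP1-GFP fusion strain of S. cerevisiae within a five-strain barcoded multiplex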); conditions: 3 h, at 10 µM, stronger effect = higher value
# [6] = reduced mouse 2C T cell binding to pMHC/ICAM-1 vesicles – MLPCN validation set, flow cytometry, LFA-1/ICAM-1 modulator project, pilot screen (AID 2523;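 active = response below a set limit, under 55% cells CD8-positive and vesicle-bound, and CD8 cells' 90th-percentile brightness under 279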;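 for vesicle binding response: mean PE anti-B7-1 fluorescence of CD8+ cells relative to row control; 100% = QL9-loaded vesicles with DMSO vehicle in the same plate row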); conditions: 2C mouse CD8+ T cells, at 7 µM, stronger effect = lower value; double positive events: measured here: CD8+/vesicle+ event percentage
# [7] = biological target: Integrin beta-1 (Homo sapiens) + Integrin alpha-4 (Homo sapiens) (UniProt P13612+P05556); assay: alpha4beta1 integrin LIBS antibody binding reduction – U937 cells, HUTS-21 mAb, flow cytometry, validation set, VLA-4 allosteric modulator project, pilot screen (AID 2674;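 active = inhibition above 50%, about 3 SD of the validation set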;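 note: antibody binding induced by the VLA-4 ligand LDV present at three times its Kd; 0% = LDV ligand with antibody and no compound and 100% = antibody without LDV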); conditions: HUTS-21 LIBS mAb binding, at 6.7 µM, stronger effect = higher value, binding induced by LDV ligand
# Integrin beta-1 (Homo sapiens) + Integrin alpha-4 (Homo sapiens), sequence (P05556 whole entry, looked up): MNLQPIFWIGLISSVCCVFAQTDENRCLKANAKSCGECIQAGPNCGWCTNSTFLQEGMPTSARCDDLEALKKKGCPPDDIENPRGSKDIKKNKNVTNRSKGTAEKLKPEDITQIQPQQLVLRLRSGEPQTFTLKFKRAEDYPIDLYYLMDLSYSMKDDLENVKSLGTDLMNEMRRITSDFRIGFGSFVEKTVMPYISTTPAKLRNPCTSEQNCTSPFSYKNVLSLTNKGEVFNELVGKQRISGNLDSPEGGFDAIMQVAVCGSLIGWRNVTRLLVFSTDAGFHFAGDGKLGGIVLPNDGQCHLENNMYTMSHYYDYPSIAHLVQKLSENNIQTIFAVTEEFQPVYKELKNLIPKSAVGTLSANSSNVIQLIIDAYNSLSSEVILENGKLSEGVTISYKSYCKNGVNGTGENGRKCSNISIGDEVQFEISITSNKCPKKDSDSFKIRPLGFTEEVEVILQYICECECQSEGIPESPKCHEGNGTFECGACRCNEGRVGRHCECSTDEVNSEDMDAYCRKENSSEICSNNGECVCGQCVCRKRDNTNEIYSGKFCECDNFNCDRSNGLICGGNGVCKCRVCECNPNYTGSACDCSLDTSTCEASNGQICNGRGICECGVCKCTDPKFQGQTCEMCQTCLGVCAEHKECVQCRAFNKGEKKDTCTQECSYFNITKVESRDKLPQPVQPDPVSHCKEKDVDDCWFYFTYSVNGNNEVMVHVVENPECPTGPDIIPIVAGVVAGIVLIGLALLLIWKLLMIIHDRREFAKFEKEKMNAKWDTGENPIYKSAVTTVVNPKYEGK
# Integrin beta-1 (Homo sapiens) + Integrin alpha-4 (Homo sapiens), sequence (P13612 whole entry, looked up): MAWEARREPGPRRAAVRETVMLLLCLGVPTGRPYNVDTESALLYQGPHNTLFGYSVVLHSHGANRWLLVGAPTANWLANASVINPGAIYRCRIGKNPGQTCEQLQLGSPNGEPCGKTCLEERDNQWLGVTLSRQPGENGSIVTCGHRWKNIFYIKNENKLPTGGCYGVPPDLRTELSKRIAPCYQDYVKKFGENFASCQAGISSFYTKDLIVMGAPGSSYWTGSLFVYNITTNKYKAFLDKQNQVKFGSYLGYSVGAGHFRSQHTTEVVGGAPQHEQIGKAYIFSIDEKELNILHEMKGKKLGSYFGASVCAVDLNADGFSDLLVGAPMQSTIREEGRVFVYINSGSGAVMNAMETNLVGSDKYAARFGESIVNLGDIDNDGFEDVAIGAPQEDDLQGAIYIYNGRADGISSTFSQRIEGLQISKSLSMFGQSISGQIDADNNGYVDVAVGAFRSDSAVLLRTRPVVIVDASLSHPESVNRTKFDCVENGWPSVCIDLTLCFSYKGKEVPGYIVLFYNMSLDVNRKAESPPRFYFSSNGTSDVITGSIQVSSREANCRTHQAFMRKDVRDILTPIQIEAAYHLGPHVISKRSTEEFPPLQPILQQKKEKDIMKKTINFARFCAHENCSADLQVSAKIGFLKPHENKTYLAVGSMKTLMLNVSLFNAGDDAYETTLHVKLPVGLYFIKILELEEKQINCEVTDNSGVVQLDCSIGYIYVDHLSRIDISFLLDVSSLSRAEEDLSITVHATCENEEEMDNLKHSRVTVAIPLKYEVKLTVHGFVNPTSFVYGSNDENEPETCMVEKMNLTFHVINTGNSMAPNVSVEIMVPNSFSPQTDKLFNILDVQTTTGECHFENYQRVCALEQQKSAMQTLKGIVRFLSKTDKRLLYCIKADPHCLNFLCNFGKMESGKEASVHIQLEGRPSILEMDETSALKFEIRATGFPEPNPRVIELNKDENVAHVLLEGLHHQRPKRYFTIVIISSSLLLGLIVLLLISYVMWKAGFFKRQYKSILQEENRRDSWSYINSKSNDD
# [8] = calorie-restriction mimetic ROS inhibitors, yeast – validation compound set, pilot screen (AID 2706;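 active = superoxide response below 65% of plate, a cut near 3 SD across the whole screen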;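 note: yeast exposed to compound for one week at 30 degrees C before staining; 100% = mean of all compound wells on the same plate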); conditions: S. cerevisiae aging, superoxide DHE fluorescence; at 10 µM; stronger effect = lower value
# [9] = biological target: Beta-adrenergic receptor kinase 1 (Homo sapiens) (UniProt P25098); assay: GRK2 binders displacing RNA aptamer, biochemical, validation, human GRK2, bead flow cytometry (AID 488806;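 active = aptamer binding inhibition above 30%, about 3 SD of noise from non-fluorescent compounds; inactive = inhibition at or below 30%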); conditions: bead-bound GRK2, FAM-aptamer displacement, at 10 µM, stronger effect = higher value
# Beta-adrenergic receptor kinase 1 (Homo sapiens), sequence (P25098 whole entry, looked up): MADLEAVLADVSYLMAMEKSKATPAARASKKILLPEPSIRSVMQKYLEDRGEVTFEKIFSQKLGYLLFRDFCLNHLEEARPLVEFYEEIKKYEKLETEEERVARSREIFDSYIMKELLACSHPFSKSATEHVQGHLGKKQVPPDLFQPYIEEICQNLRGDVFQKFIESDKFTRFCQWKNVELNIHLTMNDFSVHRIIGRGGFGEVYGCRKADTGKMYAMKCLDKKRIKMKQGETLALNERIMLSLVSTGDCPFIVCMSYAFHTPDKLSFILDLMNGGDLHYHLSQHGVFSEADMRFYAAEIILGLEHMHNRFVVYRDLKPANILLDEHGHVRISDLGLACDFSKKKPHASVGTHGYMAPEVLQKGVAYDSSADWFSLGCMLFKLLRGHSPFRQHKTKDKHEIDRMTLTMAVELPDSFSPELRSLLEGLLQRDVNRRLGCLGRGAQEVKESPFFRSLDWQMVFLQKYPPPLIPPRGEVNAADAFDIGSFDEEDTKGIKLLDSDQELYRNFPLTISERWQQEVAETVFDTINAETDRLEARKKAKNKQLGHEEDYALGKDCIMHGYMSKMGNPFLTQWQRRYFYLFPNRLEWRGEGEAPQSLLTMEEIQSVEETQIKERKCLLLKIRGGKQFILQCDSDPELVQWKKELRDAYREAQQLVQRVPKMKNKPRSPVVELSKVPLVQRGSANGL
# [10] = biological target: Beta-2 adrenergic receptor (Homo sapiens) (UniProt P07550); assay: agonist-induced loss of surface beta2AR – cell-based, FAP fluorogen, flow cytometry, validation set, pilot screen (AID 504459;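 active = percent response above 42, roughly 3 SD of non-fluorescent test compounds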;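 note: agonist-driven loss of surface beta2AR via internalization measured by FAP dye flow cytometry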); conditions: Am2.2-beta2AR cells, at 10 µM, stronger effect = higher value
# Beta-2 adrenergic receptor (Homo sapiens), sequence (P07550 whole entry, looked up): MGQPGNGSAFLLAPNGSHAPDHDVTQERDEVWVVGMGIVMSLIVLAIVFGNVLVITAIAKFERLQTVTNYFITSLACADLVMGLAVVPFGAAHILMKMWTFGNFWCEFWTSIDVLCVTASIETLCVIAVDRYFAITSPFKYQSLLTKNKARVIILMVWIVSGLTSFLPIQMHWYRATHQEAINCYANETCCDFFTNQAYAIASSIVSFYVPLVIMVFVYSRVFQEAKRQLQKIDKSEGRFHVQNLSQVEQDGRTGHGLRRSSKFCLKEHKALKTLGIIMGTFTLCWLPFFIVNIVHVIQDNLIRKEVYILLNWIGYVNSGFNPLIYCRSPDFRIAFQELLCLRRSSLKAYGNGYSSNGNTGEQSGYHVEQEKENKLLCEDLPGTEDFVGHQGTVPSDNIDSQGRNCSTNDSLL
# [11] = biological target: AP-2 complex subunit beta (Homo sapiens) (UniProt P63010); assay: beta-arrestin/AP2 interaction blockers – biochemical, validation set, GST-AP2 beads, flow cytometry, pilot screen (AID 504541;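 active = inhibition above 54%, about 3 SD of non-fluorescent compounds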;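 note: AP2 carries R879A mutation and is captured from E. coli lysate; bead-bound FITC arrestin peptide fluorescence measuring arrestin peptide binding to AP2; 0% = DMSO wells and 100% = excess unlabeled arrestin peptide control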); conditions: FITC arrestin peptide, at 10 µM, stronger effect = higher value, AP2 beta2 appendage fragment, R879A mutant
# AP-2 complex subunit beta (Homo sapiens), sequence (P63010 whole entry, looked up, the tested form may be a part, one chain of several): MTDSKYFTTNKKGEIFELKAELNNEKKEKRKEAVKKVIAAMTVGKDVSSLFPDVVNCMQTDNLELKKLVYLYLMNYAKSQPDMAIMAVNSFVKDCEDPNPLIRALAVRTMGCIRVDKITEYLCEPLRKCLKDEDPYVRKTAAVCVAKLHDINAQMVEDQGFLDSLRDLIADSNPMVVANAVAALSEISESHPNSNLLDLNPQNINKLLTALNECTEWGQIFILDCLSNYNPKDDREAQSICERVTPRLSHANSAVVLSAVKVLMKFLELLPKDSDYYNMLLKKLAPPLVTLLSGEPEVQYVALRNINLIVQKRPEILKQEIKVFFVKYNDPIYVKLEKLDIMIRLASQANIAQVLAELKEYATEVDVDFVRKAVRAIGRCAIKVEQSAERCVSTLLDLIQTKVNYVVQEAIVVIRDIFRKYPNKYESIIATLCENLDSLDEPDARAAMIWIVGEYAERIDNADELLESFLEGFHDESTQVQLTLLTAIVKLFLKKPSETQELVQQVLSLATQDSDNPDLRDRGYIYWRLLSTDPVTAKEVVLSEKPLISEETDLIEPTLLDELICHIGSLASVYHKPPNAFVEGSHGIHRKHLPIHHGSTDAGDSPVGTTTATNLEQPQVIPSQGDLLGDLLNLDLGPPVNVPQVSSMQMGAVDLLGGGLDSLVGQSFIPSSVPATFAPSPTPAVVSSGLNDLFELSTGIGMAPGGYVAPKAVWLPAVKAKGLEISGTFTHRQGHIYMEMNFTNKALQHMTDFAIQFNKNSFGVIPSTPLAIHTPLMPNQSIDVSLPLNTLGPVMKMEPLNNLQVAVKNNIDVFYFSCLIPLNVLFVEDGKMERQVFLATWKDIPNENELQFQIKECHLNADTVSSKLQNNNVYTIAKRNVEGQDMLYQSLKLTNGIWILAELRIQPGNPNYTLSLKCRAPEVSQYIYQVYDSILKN
# [12] = cytosolic pH regulators acting via V-ATPase – S. cerevisiae, pHLuorin, HTS validation (AID 504600; in the data active = response above about 15%;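 note: plate controls were DMSO for no effect and reference compound for full effect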); conditions: V-ATPase proton transport, at 10 µM, stronger effect = higher value
# [13] = tested on: anti-desmoglein-3 scFv antibody binding to human DSG3; assay: blockers of pathogenic pemphigus antibody–desmoglein-3 binding – biochemical, validation compound set, bead-based, flow cytometry, pilot screen (AID 588368;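 active = binding below the plate cutoff, the plate median minus 3 SD, with a reading above zero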;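 note: signal is the median channel fluorescence of bead-bound GFP antibody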); conditions: Protein G beads, DSG3-Fc, scFv-GFP binding, at 10 µM, stronger effect = lower value
# [14] = Nile Red efflux blockade in pump-expressing yeast – validation compound set, multiplex, phenotypic, pilot screen (AID 588506;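 active = efflux inhibition above 0.42, the validation set average plus 4 SD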;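 note: Nile Red retained in cells so higher fluorescence means more efflux inhibition; 0 = negative control wells and 1 = enniatin B 25 µM full block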); conditions: S. cerevisiae pump-expressing triplex, Nile Red efflux flow cytometry; at 10 µM; stronger effect = higher value; the pumps come from Candida albicans
# [15] = biological target: ATP-binding cassette sub-family B member 6 (Homo sapiens) (UniProt Q9NP58); assay: blockers of ABCB6-driven porphyrin uptake – K562-ABCB6 cells, flow cytometry, validation set, pilot screen (AID 588550;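 active = inhibition above the screen-wide mean plus 3 SD, about 51%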;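 note: 0% = DMSO wells and 100% = benzethonium chloride 70 µM positive control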); conditions: K562-ABCB6 porphyrin accumulation, 1 h, at 10 µM, stronger effect = higher value
# ATP-binding cassette sub-family B member 6 (Homo sapiens), sequence (Q9NP58 whole entry, looked up): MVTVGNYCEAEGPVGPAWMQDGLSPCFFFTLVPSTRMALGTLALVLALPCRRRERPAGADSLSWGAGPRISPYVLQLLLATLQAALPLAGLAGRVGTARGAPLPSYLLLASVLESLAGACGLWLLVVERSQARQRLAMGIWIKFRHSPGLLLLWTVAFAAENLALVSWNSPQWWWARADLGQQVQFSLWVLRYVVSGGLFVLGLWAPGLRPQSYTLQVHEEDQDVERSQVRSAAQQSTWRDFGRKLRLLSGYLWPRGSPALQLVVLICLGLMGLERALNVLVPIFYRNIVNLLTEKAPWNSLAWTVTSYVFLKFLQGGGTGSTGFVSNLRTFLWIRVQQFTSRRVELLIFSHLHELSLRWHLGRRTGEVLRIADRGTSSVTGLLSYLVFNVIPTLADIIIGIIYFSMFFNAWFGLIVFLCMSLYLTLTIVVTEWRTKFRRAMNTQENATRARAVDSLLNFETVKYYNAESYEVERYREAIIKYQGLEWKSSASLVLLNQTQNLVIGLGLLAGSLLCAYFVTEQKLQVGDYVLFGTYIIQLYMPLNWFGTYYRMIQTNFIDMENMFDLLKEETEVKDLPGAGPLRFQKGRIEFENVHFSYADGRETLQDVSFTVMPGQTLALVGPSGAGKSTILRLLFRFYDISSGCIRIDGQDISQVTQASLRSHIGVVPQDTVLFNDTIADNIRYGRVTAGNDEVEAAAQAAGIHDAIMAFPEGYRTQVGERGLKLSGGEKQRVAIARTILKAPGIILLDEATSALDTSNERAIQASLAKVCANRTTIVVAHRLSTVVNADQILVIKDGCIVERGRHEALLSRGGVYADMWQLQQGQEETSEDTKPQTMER
# [16] = AML differentiation inducers, ER-HoxA9 marrow cells – cell-based, GFP/MAC1 double positive, flow cytometry, validation set, primary screen (AID 588685;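 active = differentiation response of at least 50%, scaled between solvent and reference control, from cells with both markers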;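 note: compound exposure lasts four days before antibody staining and flow analysis; 0% = DMSO wells and 100% = 5 µM fulvestrant positive control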); conditions: stronger effect = higher value, normalized: vehicle 0, fulvestrant 100
SMILES,percent of DMSO control GFP [1],GFP response vs DMSO [2],percent response of DMSO control [3],GFP response vs DMSO [4],"GFP response, % of DMSO [5]",double positive events [6] [%],vesicle binding response [6],inhibition [7],superoxide response (% of plate) [8],aptamer binding inhibition [9],response [10],inhibition [11],response [12],binding (% of control) [13],efflux inhibition (fraction of control) [14],inhibition [15],differentiation response [16]
O=C(CCc1c[nH]c2ccccc12)NCc1ccco1,102% (inactive),106% (inactive),93.8% (inactive),109% (inactive),106% (inactive),63,201% (inactive),3.99% (inactive),98.4% (inactive),-3% (inactive),-21.7% (inactive),33.1% (inactive),1.49% (inactive),103% (inactive),0.04 (inactive),5% (inactive),0.92% (inactive)
CCn1c(SCC(=O)c2ccccc2)nc2ccccc2c1=O,103% (inactive),108% (inactive),99.7% (inactive),115% (inactive),104% (inactive),60.3,176% (inactive),-18.5% (inactive),110% (inactive),-1% (inactive),0.7% (inactive),9.92% (inactive),-1.15% (inactive),99.6% (inactive),0.53 (active),9% (inactive),-14.8% (inactive)
O=C(COc1ccccc1)Nc1ccc2c(c1)C(=O)N(CC1CCCO1)C2=O (stereo not drawn),100% (inactive),102% (inactive),102% (inactive),113% (inactive),106% (inactive),61.5,179% (inactive),13.7% (inactive),110% (inactive),3% (inactive),3.99% (inactive),4.36% (inactive),-0.92% (inactive),100% (inactive),0.47 (active),-12% (inactive),-8.96% (inactive)
CCCN(CCC)C(=O)C(CCC(=O)O)NC(=O)c1ccccc1 (stereo not drawn),98.8% (inactive),109% (inactive),95.4% (inactive),92% (inactive),94.5% (inactive),59.4,977% (inactive),7.85% (inactive),94.3% (inactive),7% (inactive),-4.18% (inactive),-5.39% (inactive),-4.29% (inactive),99.8% (inactive),-0.2 (inactive),-8% (inactive),6.11% (inactive)
Cc1ccc(S(=O)(=O)NC(=O)Nc2cc(C)ccc2F)cc1,102% (inactive),105% (inactive),93.1% (inactive),82.2% (inactive),96.5% (inactive),62.3,1090% (inactive),2.66% (inactive),110% (inactive),2% (inactive),-5.23% (inactive),56.9% (active),-3.86% (inactive),92.9% (inactive),0.64 (active),-2% (inactive),34.5% (inactive)
CCOC(=O)C1=C(C)N[C@@]2(O)c3ccccc3C(=O)[C@@]12O,102% (inactive),106% (inactive),106% (inactive),92.2% (inactive),98.5% (inactive),65.1,254% (inactive),-7.25% (inactive),96.8% (inactive),1% (inactive),-1.07% (inactive),12.9% (inactive),13% (inactive),99.3% (inactive),-0.21 (inactive),6% (inactive),-21.6% (inactive)
COC(=O)C1=C(C)NC(C)=C([N+](=O)[O-])C1c1ccccc1C(F)(F)F (stereo not drawn),101% (inactive),110% (inactive),98.6% (inactive),97% (inactive),105% (inactive),58.2,160% (inactive),9.63% (inactive),102% (inactive),0% (inactive),4.56% (inactive),-3.68% (inactive),3.77% (inactive),106% (inactive),-0.3 (inactive),4% (inactive),-7.5% (inactive)
CCOC(=O)c1c(O)c2c([nH]c1=O)CCCC2,100% (inactive),91.9% (inactive),101% (inactive),102% (inactive),96% (inactive),69.7,109% (inactive),-34.6% (inactive),101% (inactive),3% (inactive),-11% (inactive),17.2% (inactive),-2.71% (inactive),99.3% (inactive),0.01 (inactive),9% (inactive),5.6% (inactive)
CC(C)OC(=O)C1C2C=CC3(CN(CC4CCCO4)C(=O)C13)O2 (stereo not drawn),99.1% (inactive),104% (inactive),98.6% (inactive),117% (inactive),102% (inactive),58.9,152% (inactive),-4.52% (inactive),100% (inactive),1% (inactive),1.99% (inactive),-4.29% (inactive),-0.97% (inactive),98% (inactive),0.19 (inactive),7% (inactive),-16.8% (inactive)
CCCCCCCCCC(=O)OCC(O)CO (stereo not drawn),105% (inactive),105% (inactive),102% (inactive),103% (inactive),93.4% (inactive),65.4,163% (inactive),-10.8% (inactive),116% (inactive),4% (inactive),-2% (inactive),59.4% (active),-4.17% (inactive),96.3% (inactive),0.18 (inactive),5% (inactive),9.04% (inactive)
CCOC(=O)n1c(=O)oc2ccccc21,97% (inactive),104% (inactive),102% (inactive),102% (inactive),107% (inactive),62.5,196% (inactive),6.55% (inactive),105% (inactive),7% (inactive),-19.8% (inactive),-0.08% (inactive),10.2% (inactive),107% (inactive),0.08 (inactive),3% (inactive),-4.99% (inactive)
Cc1nonc1CN(C)C(=O)c1ccc(OC2CCN(Cc3ccccn3)CC2)cc1,107% (inactive),97.2% (inactive),113% (inactive),83.5% (inactive),102% (inactive),61.2,249% (inactive),19.3% (inactive),95.8% (inactive),0% (inactive),-11.2% (inactive),-5.72% (inactive),2.07% (inactive),97.6% (inactive),0.14 (inactive),13% (inactive),6.11% (inactive)
CC12CN3CC(C)(CN(C1)C3c1ccc([N+](=O)[O-])o1)C2 (stereo not drawn),102% (inactive),101% (inactive),95.4% (inactive),96% (inactive),91.5% (inactive),64.6,1050% (inactive),12% (inactive),111% (inactive),5% (inactive),-5.46% (inactive),1.92% (inactive),2.45% (inactive),93.8% (inactive),-0.1 (inactive),-9% (inactive),7.09% (inactive)
COc1cc(C(=O)OCCn2c(=O)c3c(ncn3CCN(C)C)n(C)c2=O)cc(OC)c1OC,106% (inactive),103% (inactive),101% (inactive),112% (inactive),117% (inactive),62.6,156% (inactive),4.84% (inactive),115% (inactive),6% (inactive),-24.2% (inactive),-2.34% (inactive),-26.2% (inactive),112% (inactive),-0.13 (inactive),9% (inactive),-6.96% (inactive)
O=C1CCCC(=O)C1=Cc1c[nH]c2ccccc12,97.9% (inactive),102% (inactive),95.1% (inactive),112% (inactive),106% (inactive),62,226% (inactive),9.95% (inactive),108% (inactive),3% (inactive),28.4% (inactive),7.17% (inactive),5.91% (inactive),98.5% (inactive),0 (inactive),-6% (inactive),5.85% (inactive)
C=C(C)C(=O)Nc1ccc(NC(C)C)cc1,104% (inactive),104% (inactive),97.6% (inactive),106% (inactive),101% (inactive),66,170% (inactive),9.63% (inactive),96.6% (inactive),4% (inactive),0.61% (inactive),19.3% (inactive),-7.05% (inactive),95.1% (inactive),-0.09 (inactive),0% (inactive),-8.96% (inactive)
CCCCN1C[C@H](O)[C@@H](O)[C@H](O)[C@H]1CO,102% (inactive),99.6% (inactive),95.7% (inactive),103% (inactive),113% (inactive),64.9,203% (inactive),13.4% (inactive),104% (inactive),5% (inactive),-17% (inactive),-12.1% (inactive),5.64% (inactive),104% (inactive),-0.04 (inactive),0% (inactive),0.92% (inactive)
Cc1nonc1CN(C)C(=O)c1ccc(OC2CCN(C(=O)c3cccnc3)CC2)cc1,103% (inactive),105% (inactive),109% (inactive),98% (inactive),102% (inactive),57.8,176% (inactive),12.3% (inactive),94.8% (inactive),0% (inactive),-1.64% (inactive),-7.99% (inactive),2.88% (inactive),103% (inactive),0.05 (inactive),12% (inactive),-8.96% (inactive)
COc1ccc(CN2CCCCC2C(=O)Nc2ccc(OC)c(OCC(C)C)c2)cc1OC (stereo not drawn),100% (inactive),103% (inactive),101% (inactive),90.7% (inactive),104% (inactive),54.3,29% (active),-0.45% (inactive),95% (inactive),2% (inactive),-10.2% (inactive),18.5% (inactive),-0.65% (inactive),95.9% (inactive),-0.35 (inactive),4% (inactive),2.2% (inactive)
